# Assay outcomes deposited in PubChem BioAssay by National Center for Advancing Translational Sciences (NCATS).
# Compounds with a hit are over-represented: about 21% of the library has one in this group of screens.
# Pf growth 48h: Primary qHTS for delayed death inhibitors of the malarial parasite plastid, 48 hour incubation. P. falciparum luciferase growth in erythrocytes, 48 h. Potency, µM (highest dose often 28.7 µM), for inactives: at the highest dose activity change, negative = inhibition, hits mostly inhibitors. 310,000 tested, 5.9% active. AID 504832, 2011; also: potency is read from the fitted curve at half-maximal effect; % is scaled to controls: 0 for no effect and ±100 for the full control effect
#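 Luciferase-expressing P. falciparum in infected erythrocytes (2% hematocrit, 0.1% parasitemia final) in RPMI 1640/0.5% Albumax were exposed to compound for 48 hours at 37 C, 5% CO2; growth read as luminescence.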
# Giardia FBPA inh: qHTS Assay for Inhibitors of Fructose-1,6-bisphosphate Aldolase from Giardia Lamblia. 290,000 tested, 0.71% active. Potency, µM (series often up to 59.6 µM), without a hit: at the highest dose activity, negative = inhibition, usual class: inhibitors. purified Giardia FBPA; also: potency is read from the fitted curve at half-maximal effect; % is scaled to controls: 0 for no effect and ±100 for the full control effect; nearly all actives have a fitted effect of over 55% in size
# Target sequence (A8B2U2 whole entry, looked up): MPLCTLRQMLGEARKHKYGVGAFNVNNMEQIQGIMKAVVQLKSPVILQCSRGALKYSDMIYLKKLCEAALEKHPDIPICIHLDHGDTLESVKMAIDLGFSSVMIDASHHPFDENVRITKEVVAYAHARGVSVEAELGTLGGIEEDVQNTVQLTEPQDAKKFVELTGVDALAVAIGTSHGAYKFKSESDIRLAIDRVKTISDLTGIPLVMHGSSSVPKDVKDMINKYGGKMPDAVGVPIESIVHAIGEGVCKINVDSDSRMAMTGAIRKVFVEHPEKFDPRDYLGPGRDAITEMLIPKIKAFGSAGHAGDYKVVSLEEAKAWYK
#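 40 nM FBPA preincubated 10 min at RT with compound (up to 57.5 uM final), then substrate plus GAPDH/TPI/NAD/arsenate coupling and diaphorase/resazurin added. Fluorescence read after 20 min at RT, 525/598 nm.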
# Pf growth 96h: Primary qHTS for delayed death inhibitors of the malarial parasite plastid, 96 hour incubation; P. falciparum luciferase reporter growth, 96 h; Potency, µM (top dose mostly 28.7 µM), for the others: at the highest dose activity change, negative = inhibition, usual class: inhibitors; 320,000 tested, 6.9% active; also: potency is read from the fitted curve at half-maximal effect; % is scaled to controls: 0 for no effect and ±100 for the full control effect
#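 P. falciparum expressing integrated firefly luciferase grown in erythrocytes (2% hematocrit, 0.05% parasitemia final) with compounds for 96 hours at 37 C, 5% CO2. Growth inhibition read as loss of luminescence after adding luciferase detection reagent.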
# Shiga toxin inh: A qHTS for Small Molecule Inhibitors of Shiga Toxin; Vero cells, Shiga toxin protein synthesis inhibition reporter; inhibition, % at 38.7 µM; 290,000 tested, 9.2% active; AID 2315, 2010; in the data active = inhibition mostly above about 28%, no sharp cut-off; inactive = mostly below about 43%; also: 0% is about no effect
# NS1 inh: qHTS Assay for Inhibitors of Influenza NS1 Protein Function | Potency, µM (highest dose often 46.1 µM), inactives show at the top dose activity, positive = more growth | 270,000 tested, 0.4% active | AID 2326, 2010; calls by dose curve; also: potency is read from the fitted curve at half-maximal effect; actives are rising curves; nearly all actives have a fitted effect of over 50% in size
#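 In this qHTS, NS1 from influenza A is expressed in budding yeast, where it slows growth. Cells are switched from glucose to 2% galactose medium (pH 6.0, -URA), treated with compound, and growth recovery is read at OD600.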
# Cycloheximide cs: Cycloheximide Counterscreen for Small Molecule Inhibitors of Shiga Toxin; cell reporter, cycloheximide protein synthesis inhibition counterscreen; max response, %; 300,000 tested, 12% active; in the data active = max response mostly above about 13%, no sharp cut-off; inactive = mostly below about 14%; also: read at 38.3 µM for the half of the compounds with a filed dose; 0% is about no effect
# * hit, by the source's call; ? = inconclusive; . = not tested or not shown; [ ] = another dose, or the depositor's remark. Unless noted, calls follow the shape of the dose curve; as a rule, active = well fitted curve in the direction sought with a large enough effect; inconclusive = small, poorly fitted or top-dose-only effect, or another doubt; inactive = no such curve, though single readings can be large; an effect the other way counts as inactive or inconclusive.
SMILES,Pf growth 48h,Giardia FBPA inh,Pf growth 96h,Shiga toxin inh,NS1 inh,Cycloheximide cs
CC(=O)NC(=S)Nc1ccc(NC(=S)NC(=O)/C=C/c2ccco2)cc1,2%,-9%,7%,-12,16%,-3
COc1ccc(CN2CCC(C(=O)c3ccc(Cl)cc3)CC2)cc1,?,3%,?,.,-13%,-3
O=C(c1cc2c(s1)CCCC2)N1CCN(C(=O)C2CCCO2)CC1 (configuration not stated),28%,-23%,.,14,3%,12
N#Cc1ccc(-n2c(-c3ccccc3)nnc2-c2ccccc2)cc1C#N,?,-3%,0%,37,?,30*
CCNC(=S)Nc1cc(-c2ccc(Cl)cc2)[nH]n1,32%,-9%,51%,8,-57%,24*
O=C(CSc1nnc(-c2cccs2)n1-c1ccccc1)N1CCOCC1,-10%,4%,.,-12,?,-4
CNC(=O)[C@H](C)/C=C/C(NC(=O)OCc1ccccc1)c1ccc(C(=O)OC)cc1 (some centres not stated),.,-3%,.,.,.,.
Cc1cc(=O)[nH]c(SCC(=O)N2CCN(C(c3ccccc3)c3ccccc3)CC2)n1,13µM*,-3%,-8%,15,-46%,-3
CCN(CC)C(=O)NC1CCCCCCC1,16%,3%,-6%[5.75 µM],-20,-8%,-2
CCOC(=O)c1cn2nc(Oc3ccccc3)ccc2n1,111%,3%,128%,93*,-8%,71*
Cc1cc(OCCn2c(CCNC(=O)C3CCCCC3)nc3ccccc32)ccc1Cl,.,.,.,-9,.,-8
O=C(CSc1nc2ccccc2n1Cc1ccccc1)N/N=C/c1ccco1,?,18%,?,-3,-15%,7
COc1ccccc1CNC(=O)C/C(C)=N/NC(=O)Cc1ccc(Cl)cc1,9%,?,?,-6,5%,-3
CCOc1ccccc1C(=O)Nc1ccc(NC(=O)c2ccccc2)cc1,22%,-12%,13%,.,?,7
COc1ccccc1-c1cc(C(=O)N2CCOCC2)no1,97%,2%,?,89*,-3%,29*
CC(C)c1ccc(NC(=O)C2C3C=CC4(O3)C2C(=O)N(CCCN2CCOCC2)C4C(=O)NC2CCCCC2)cc1 (configuration not stated),-17%,-5%,15%,-5,-13%,3
O=C(CCNC(=O)c1ccc(Br)cc1)NCc1cccnc1,4%,.,10%,.,.,.
CCN(CC)c1ccc(/C=N/NC(=O)c2cc(C)nc3ccccc23)cc1,-17%,0%,5%,15,-4%,10
COc1ccc(CNC(=O)COC(=O)c2n[nH]c3ccccc23)cc1,2%,0%,-15%,-13,-7%,-1
Cc1ccc(NC(=S)C2=C(O)c3sccc3N(C)S2(=O)=O)cc1,-30%,15%,.,31,-3%,19*
Cc1csc(=O)n1CCC(=O)OCC(=O)N(CC(C)C)c1c(N)n(Cc2ccccc2)c(=O)[nH]c1=O,-37%,-4%,?,-10,9%,3
CN(CC(=O)Nc1ccccc1Cl)C(=O)Cn1nnc(-c2ccc(F)cc2)n1,0%,.,39%,.,.,.
CCOCCCNS(=O)(=O)c1ccc(NC(=O)N2c3ccccc3Sc3ccccc32)cc1,?,-5%,12µM*,-9,7%,3
COc1ccc(NC(=O)CNC(=O)c2nn(-c3ccc(OC)c(Cl)c3)c(=O)c3ccccc23)c(OC)c1,9.3µM*,.,-30%,-7,4%,-3
CCC(=O)Nc1nc2ccc([N+](=O)[O-])cc2s1,81%,0%,46%,14,-55%,10
SMILES,Pf growth 48h,Giardia FBPA inh,Pf growth 96h,Shiga toxin inh,NS1 inh,Cycloheximide cs
c1cc2c3c(cccc3c1)C(N1CCCCC1)=N2,?,?,12µM*,-11,-85%,-3
CC1=C(C(=O)NC2CCCC(C)C2C)C2(CCCCC2)OC1=O (configuration not stated),?,-3%,24%,3,23%,11
Cc1ccc(NC(=O)CSc2nnc(-c3ccccn3)n2C)cc1,14%,-19%,10%,-17,6%,1
Cc1ccc(-c2noc(CSc3nnc(Cc4ccccc4)n3-c3ccc(Cl)cc3)n2)cc1,.,-5%,9.3µM*,-9,22%,-2
CCCCC/C(=N\NC(=O)Nc1ccccc1)c1ccccc1,?,-1%,2%,23,.,-6
O=C(CCc1ccccc1)NC(NC(=S)Nc1ccc(Br)cc1)C(Cl)(Cl)Cl (configuration not stated),?,-1%,.,7,4%,-1
O=C(O)c1ccc(C[n+]2c(-c3ccccc3)csc2Nc2ccccc2)cc1,14%,20%,19%,-6,6%,-1
O=C(NCc1ccc(F)cc1)c1cc2c(s1)CS(=O)(=O)C2,2%,.,6.6µM*,-9,19%,-9
CCC(C)c1ccc(NC(=O)c2ccco2)cc1 (configuration not stated),154%,4%,?,40,-140%,26*
Cc1ccccc1N1CCN(C2CCCN(C(=O)c3csc(C(C)C)n3)C2)CC1 (configuration not stated),-19%,7%,?,-5,-13%,2
Cc1cc(-c2ccc(Cl)s2)n[nH]1,53%,3%,75%,82*,15%,29*
CN(Cc1ccc(F)cc1)C(=O)c1cc(COc2ccc(F)cc2F)on1,-32%,-1%,?,-11,-3%,-2
Cc1ccc(S(=O)(=O)N2CCC(C(=O)N3CCCC3C(=O)N[C@@H](CC(C)C)C(=O)NCC(N)=O)CC2)cc1 (some centres not stated),?,3%,6.6µM*,-4,12%,-2
CC(=O)Nc1ccc(C(=O)Nc2ccc(S(=O)(=O)NCC3CCCO3)cc2)cc1 (configuration not stated),13µM*,4%,0%,-11,?,-1
Cc1cccc(NC(=O)COC(=O)CC2CCCC2)c1C,25%,.,9%,.,.,.
CC(=O)OCC(OC(C)=O)C(OC(C)=O)C(OC(C)=O)C(=O)Nc1cccc(C)c1 (configuration not stated),13%,1%,124%,-10,2%,-3
CCC(NC(=O)c1ccccc1NC(=O)c1ccccc1)C(=O)OC (configuration not stated),2.1µM*,0%,29%,-16,-61%,-4
CCN1C(=O)c2cccc3c(S(=O)(=O)NCc4cccnc4)ccc1c23,?,3%,.,-5,6%,-3
C=C(NC(=O)C(=C)NC(=O)c1csc(C2=NC3c4csc(n4)C4NC(=O)c5csc(n5)C(C(C)(O)C(C)O)NC(=O)C5CSC(=N5)C(=CC)NC(=O)C(C(C)O)NC(=O)c5csc(n5)C3(CC2)NC(=O)C(C)NC(=O)C(=C)NC(=O)C(C)NC(=O)C(C(C)CC)NC2C=Cc3c(C(C)O)cc(nc3C2O)C(=O)OC4C)n1)C(N)=O (configuration not stated),.,-13%,.,.,.,.
C=CCN1C(=O)C2(OCCCO2)c2cc(C)ccc21,28%,4%,-20%,-4,11%,-2
CC(=O)c1cccc(NC(=O)COc2cc3oc(=O)c(CC(C)O)c(C)c3cc2Cl)c1 (configuration not stated),?,4%,10µM*,-6,-6%,-3
CC1(C)Cc2c(c(-c3ccco3)nc3sc4c(NCCCO)ncnc4c23)CO1,?,-18%,4.1µM*,8,-1%,2
O=C(NCc1ccc(Cl)cc1)c1cc2c(s1)CS(=O)(=O)C2,14%,.,-6%,-5,15%,-6
O=C(C1CCCN(S(=O)(=O)c2cccc3cccnc23)C1)N1CCN(c2ccccc2F)CC1 (configuration not stated),.,0%,15µM*,-6,-57%,-3
O=C(NCC(c1ccco1)N1CCN(c2ccccc2)CC1)C(=O)NC1CC1 (configuration not stated),?,.,24%,.,.,.
CCOC(=O)CC(=O)CSc1nc2c(cc1C#N)CCCCC2,6%,-10%,?,84*,11%,46*
